Screens from PubChem.
GLP1R cytotox: cytotoxic in the GLP-1 receptor inverse agonist counter-screen | HEK293 cAMP-luciferase reporter cells, luminescence, 24 h | Potency, µM (titrated, usually from 38.3 µM), without a hit: top-dose activity change, negative = inhibition, most hits filed as inhibitors | hit rate 0.13% among 410,000;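 further: loss of luciferase light is scored as toxicity; potency means the concentration at half of the fitted maximal effect; on the % scale 0 is the no-effect control and ±100 the full control effect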
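Quantitative HTS format, 1536 wells, 200 cells/uL seeded. Compounds: 23 nL, 24 h, 37 °C. Detection: luciferase reagent, luminescence at 12 min RT; decreased signal taken as cytotoxic.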
GLP-1R inv ag: GLP-1 receptor (human) inverse agonism. P43220. HEK293 GLP-1R CRE-luciferase, luminescence, 24 h; GLP-1R form is constitutively active. Potency, µM (series often up to 38.3 µM), without a hit: at the top dose activity change, negative = inhibition, hits mostly inhibitors. hit rate 1.6% among 410,000. AID 624417; further: potency means the concentration at half of the fitted maximal effect; on the % scale 0 is the no-effect control and ±100 the full control effect; nearly all actives have a fitted effect of over 55% in size
Target sequence (P43220 whole entry, looked up): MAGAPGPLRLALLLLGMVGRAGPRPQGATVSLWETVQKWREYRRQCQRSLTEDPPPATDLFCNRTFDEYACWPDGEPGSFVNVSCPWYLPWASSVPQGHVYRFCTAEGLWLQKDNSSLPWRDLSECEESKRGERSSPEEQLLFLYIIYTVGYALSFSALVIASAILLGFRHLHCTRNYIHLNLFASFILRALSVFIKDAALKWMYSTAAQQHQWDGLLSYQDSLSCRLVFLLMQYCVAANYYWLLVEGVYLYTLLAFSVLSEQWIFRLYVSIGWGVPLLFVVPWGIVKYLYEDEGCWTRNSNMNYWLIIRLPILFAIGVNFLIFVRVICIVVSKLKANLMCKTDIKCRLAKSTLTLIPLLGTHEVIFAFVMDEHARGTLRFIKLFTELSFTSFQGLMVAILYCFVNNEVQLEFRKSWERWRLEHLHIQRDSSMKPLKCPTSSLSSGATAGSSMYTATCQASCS
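Readout was luciferase luminescence, measured 12 min after detection reagent at room temperature. Beforehand, GLP-1R reporter HEK293 cells had sat 12 h, then received compounds for 24 hr at 37 deg C.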
MmCpn inh: M. maripaludis TRiC chaperonin inhibition | hit rate 0.031% among 330,000 | Potency, µM (highest dose often 76.9 µM), inactives show at the top dose activity, negative = inhibition, usual class: inhibitors | AID 504842 | purified Mm-Cpn ATPase, ADP Transcreener TR-FRET; further: potency means the concentration at half of the fitted maximal effect; on the % scale 0 is the no-effect control and ±100 the full control effect; nearly all actives have a fitted effect of over 80% in size
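Purified archaeal chaperonin (25 nM final) was preincubated with compound for 10 min at 37°C, then ATP (10 uM final) was added for 30 min at 37°C in Tris pH 7.4/KCl/MgCl2/DTT buffer. ADP was quantified by HTRF Transcreener TR-FRET.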
GLP1R ag: agonists of human GLP-1 receptor; P43220; HEK293 GLP-1R CRE-luciferase, luminescence, 4-6 h; cells express a hypersensitive GLP-1R form; Potency, µM (top dose mostly 45.6 µM), without a hit: at the top dose activation, usual class: activators; hit rate 0.007% among 380,000; AID 624172; further: potency means the concentration at half of the fitted maximal effect; % of control where 0% means no effect
CCT chaperon mod: cytosolic chaperonin activity modulation. purified chaperonin ATPase assay, HTRF ADP detection, 30 min. activity change, % (no concentration beside the values), hits read low. hit rate 0.3% among 360,000. AID 651819; in the data active means activity change below about -30%; further: on the % scale 0 is the no-effect control and ±100 the full control effect
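We incubate TRiC, 40 or 20 nM final, with library compounds at 76 uM and 10 uM ATP for 30 min at 37 °C. ADP formed is detected with Transcreener HTRF reagents after 30 min at room temperature.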
uPA generation: blocks generation of uPA at the cell surface; cell surface uPA generation assay, qHTS; Potency, µM (top dose mostly 38.3 µM), without a hit: at the top dose activity change, negative = inhibition, hits mostly inhibitors; hit rate 0.31% among 330,000; AID 540303; active means well fitted inhibition curve with a large enough effect; inconclusive means small, poorly fitted or top-dose-only effect; inactive means no such curve, though single readings can be large or run the other way; tested in mouse RAW 264.7 cells; further: potency means the concentration at half of the fitted maximal effect; on the % scale 0 is the no-effect control and ±100 the full control effect; nearly all actives have a fitted effect of over 55% in size
* hit, by the source's call; ? = inconclusive; / = no result shown; ! = not active in a repeat. The list is not random: actives were taken first. Their share in the collection is about 2.2%. Unless noted, the call rests on the fitted dose curve; in most records, active means well fitted curve in the direction sought with a large enough effect; inconclusive means small, poorly fitted or top-dose-only effect, or another doubt; inactive means no such curve, though single readings can be large; an effect the other way counts as inactive or inconclusive.

SMILES	GLP1R cytotox	GLP-1R inv ag	MmCpn inh	GLP1R ag	CCT chaperon mod	uPA generation
COc1cc2c3c(cccc3c1)C(=O)N(CCN1CCCC1)C2=O	-8%	4.5µM*	/	-8%	1	/
CCOc1ccc(S(=O)(=O)Nc2cccc(OC)c2)c2cccnc12	-11%	14%	/	2%	/	/
O=C(Nc1ccc(F)cc1F)c1ccc2c(O)c(S(=O)(=O)c3ccc(Cl)cc3)c(=O)[nH]c2c1	8%	5%	/	/	/	/
Cc1ccc(CCNC(=O)c2ccc3c(c2)N(Cc2ccccc2F)C(=O)c2ccccc2S3=O)cc1 (centres undefined)	-2%	7%	/	3%	/	/
CC(C)(C)OC(=O)N1CCC(c2c(C(=O)Nc3ccc4c(c3)OCO4)cnn2-c2ccc(F)cc2F)CC1	-5%	?	/	/	/	/
Cc1cc2nnc(SCC(=O)Nc3cc(S(=O)(=O)N4CCOCC4)ccc3Cl)n2c2ccccc12	-11%	35%	-5%	18%	-53*	0%
Cc1ccc(NS(=O)(=O)c2ccc3nc(-c4ccccc4)[nH]c3c2)cc1Cl	-14%	10µM*	/	-5%	/	/
O=C(/C=C\c1ccco1)Oc1cccc2cccnc12	?	?	-1%	0%	3	-1%
O=C(c1cc(Cl)ccc1Cl)N1CCN(c2ccccn2)CC1	-3%	16%	1%	16%	-2	0%
CC(C)c1ccc(N2C(=O)CSC23C(=O)N(C)c2ccccc23)cc1 (centres undefined)	5%	-3%	/	-5%	/	/
O=C(O)c1ccc(NCc2cccnc2)c([N+](=O)[O-])c1	-16%	6%	-3%	-3%	-53*	-10%
CCCCOc1ccc(C(=O)NCc2nnnn2-c2ccc(C)c(C)c2)cc1	-11%	?	/	/	/	/
O=C(CC1Sc2ccccc2NC1=O)NNc1cccc(Cl)c1Cl (centres undefined)	-9%	2µM*	/	2%	-4	-5%
O=C(NCCCN1CCOCC1)c1ccc2c(c1)N(Cc1cccc(Cl)c1)C(=O)c1ccccc1S2	0%	11%	/	/	/	/
Cc1noc(NS(=O)(=O)c2ccc(NC(=O)c3oc4ccc(Cl)cc4c3C)cc2)c1C	-4%	-2%	1%	3%	-1	-1%
CCc1ccc(C(=O)NNc2ccc(Cl)cc2)cc1	?	1µM*	0%	-3%	1	-10%
COc1ccc(N2CCN(C(CNC(=O)C(=O)NCCCO)c3ccco3)CC2)cc1 (centres undefined)	-1%	-9%	1%	-2%	-69*	-6%
CC(C)OC(=O)c1ccc(NC(=O)c2cccc(-n3cnnn3)c2)cc1	-24%	7.1µM*	-1%	8%	0	15%
O=C(N/N=C/c1ccccn1)c1cc(-c2ccccc2)nc2ccccc12	5µM*	?	2%	-5%	-1	?
CCc1ccc2oc(-c3cccc(NC(=O)c4ccc(-c5cccc([N+](=O)[O-])c5)o4)c3)nc2c1	-8%	-5%	/	33%	/	/
Cc1cc(Cl)ccc1OCCCC(=O)N1CCN(S(=O)(=O)c2ccccc2)CC1	-21%	10µM*	1%	3%	-1	-4%
CC(C)CN(C(=O)COC(=O)c1cc(=O)[nH]c2ccccc12)c1c(N)n(Cc2ccccc2)c(=O)[nH]c1=O	-2%	-12%	/	13%	-30*	3%
CCc1ccccc1NC(=O)CN1CCN(CC(=O)Nc2ccc(-c3ccccc3)cc2)CC1	-1%	-3%	0%	6%	1	-1%
CC1CCc2onc(C(=O)N3CCN(c4ccc(Cl)cc4)CC3)c2C1 (centres undefined)	-1%	-4%	/	/	/	/
CCCCNc1ncnc2c1cnn2-c1ccccc1	?	?	0%	-2%	-2	-16%
SMILES	GLP1R cytotox	GLP-1R inv ag	MmCpn inh	GLP1R ag	CCT chaperon mod	uPA generation
CN1CCN(c2ccc(-c3cc(O)c4ncccc4c3)cc2)CC1	/	/	1%	/	/	/
O=C(N/N=C/c1ccccc1)c1sccc1OCc1ccc(F)cc1	-20%	8.9µM*	2%	11%	-1	-10%
CCN(c1ccccc1C)S(=O)(=O)c1nnc(NC(=O)c2ccccc2C)s1	-19%	?	/	/	/	/
CCc1cccc(C)c1NC(=O)CN1C(=O)C2(SCC(=O)N2c2cc(C)cc(C)c2)c2ccccc21 (centres undefined)	1%	-28%	/	-1%	/	/
O=C(CCCCn1c(=O)[nH]c2ccccc2c1=O)N1CCN(c2cccc(C(F)(F)F)c2)CC1	?	10µM*	-1%	-11%	-1	-9%
CCCN(CC(=O)Nc1ccccc1OC)C(=O)c1cc(-c2cccs2)nn1-c1ccccc1	10%	11µM*	-16%	4%	-4	8%
Cc1ccc2nc(-c3ccc(SCC(=O)N4CCc5ccccc54)nc3)[nH]c2c1	-12%	?	-2%	-5%	-44*	-8%
CCN(CC)Cc1cc(Nc2ccnc3cc(Cl)ccc23)ccc1O	?	11µM*!	-1%	0%	0	?
CC1(C)CC(=O)C/C(=N\NC(=O)C2CC23CCC3)C1 (centres undefined)	-4%	19%	50µM*	-1%	1	/
COc1cc(OC)cc(C(=O)Nc2ccc(S(=O)(=O)N3CCCCC3c3cccnc3)cc2)c1 (centres undefined)	?	7.1µM*	/	/	/	/
Cc1c(NS(=O)(=O)c2cc(Br)cc3c2N(C(=O)C2CC2)CC3)c(=O)n(-c2ccccc2)n1C	-2%	3%	2%	2%	-3	-2%
Cc1ccc(C(=O)NCCCc2ccccc2)c(C)c1	20%	-22%	2%	6%	1	-1%
COc1cc(CNCCN2CCOCC2)ccc1OCc1ccc(Cl)cc1Cl	-29%	3.2µM*	1%	-12%	0	3%
Cc1cc(/C=C2\NC(=O)NC2=O)c(C)n1-c1cccnc1	2%	21%	-3%	10%	-3	-2%
COc1ccc(-c2coc3c(C(=O)NCCN(C)C)cccc23)c(C)c1	5%	11µM*	/	3%	-6	/
Cn1c(Cc2cccs2)nnc1SCC(=O)N1CCCc2ccccc21	-14%	-9%	-11%	-5%	-1	3%
Cc1ccc(NS(=O)(=O)c2ccc(-n3cccn3)cc2)c(C)c1	11%	10µM*	4%	3%	-4	-3%
Cc1nn(Cc2c(Cl)cccc2Cl)c(C)c1NC(=O)CCCn1nc([N+](=O)[O-])c(Cl)c1C	-3%	2.5µM*	0%	9%	0	-3%
